Drawing on ChEMBL document CHEMBL1157539, “Thousands of chemical starting points for antimalarial lead identification” (Nature, 2010), this text covers Inhibition for 28 compounds.

Holding throughout (type): functional
The test system of assay [1] is Plasmodium falciparum. As to the kind of experiment: GSK_TCMDC: Inhibition of Plasmodium falciparum 3D7 in whole red blood cells, using parasite LDH activity as an index of growth. Test compounds present at 2uM.
For assay [2], the system named is Plasmodium falciparum. As to the kind of experiment: GSK_TCMDC: Inhibition of Plasmodium falciparum Dd2 in whole red blood cells, using parasite LDH activity as an index of growth. Test compounds present at 2uM.
A further assay has as its system HepG2. Briefly: GSK_TCMDC: Percent inhibition of human HepG2 cell line. Test compounds present at 10uM.

As usually defined, the Inhibition is the percentage by which the read-out fell short of the control. Take `Nc1nc(O)c2c(n1)CCc1c(Br)cccc1-2`: the Inhibition with Plasmodium falciparum [1] was determined as 97%; in the assay on Plasmodium falciparum [2], 0%; in the assay on HepG2, 66%.

With `COc1cc(NC(=O)/C=C/c2ccc(-c3ccccc3)cc2)ccc1OCCN(C(C)C)C(C)C.Cl`, the Inhibition in the assay on Plasmodium falciparum [1] is on record as 94%; in the assay on Plasmodium falciparum [2] it was 62%; in the assay with HepG2, 58%.

Take `CN(C)CCN(C)Cc1ccc(-c2ccc3c(Nc4ccc(Cl)cc4F)ccnc3c2)o1`: the Inhibition with Plasmodium falciparum [1] was found to be 100%; with Plasmodium falciparum [2], 76%; with HepG2, 20%.

As to `O=C(CC1SC(N2N=C(c3cccs3)CC2c2ccccc2)=NC1=O)Nc1ccc(Cl)cc1` (centres undefined), the Inhibition turned out to be 83% with Plasmodium falciparum [1], 88% in the assay on Plasmodium falciparum [2] and 18% with HepG2.

On to `COc1ccc2[nH]ccc(=NN=Cc3ccc(F)cc3)c2c1`, for which the Inhibition turned out to be 98% in the assay with Plasmodium falciparum [1], 54% with Plasmodium falciparum [2] and 2% with HepG2.

Take `COc1cc(C(=O)N2CCN(C(C)C)CC2)ccc1CN(C)CCCN1CCN(c2cccc(Cl)c2Cl)CC1.Cl`: the Inhibition in the assay with Plasmodium falciparum [1] worked out at 100%; in the assay with Plasmodium falciparum [2], 87%; with HepG2, 56%.

For `Cn1nccc1C(=O)NCCNCc1cccc(-c2ccc(-c3nc4cc(C(F)(F)F)ccc4[nH]3)cc2)c1.O=C(O)C(F)(F)F`, the Inhibition in the assay on Plasmodium falciparum [1] was determined as 100%; in the assay with Plasmodium falciparum [2] it was 98%; in the assay on HepG2, 51%.

For `Cl.c1ccc(-c2ccc3c(Nc4ccc5[nH]ccc5c4)ccnc3c2)nc1`, the Inhibition is 91% with Plasmodium falciparum [1], 78% with Plasmodium falciparum [2] and 11% in the assay with HepG2.

With `O=C(NC1CCN(CCC[C@]2(c3ccc(Cl)c(Cl)c3)CCCN(C(=O)c3ccccc3)C2)CC1)c1ccc(Cl)cc1`, the Inhibition with Plasmodium falciparum [1] was found to be 95%; in the assay with Plasmodium falciparum [2], 4%; in the assay on HepG2, 56%.

With `CCOC(=O)COc1cccc(CNc2ccc3nc(N)nc(N)c3c2)c1`, the Inhibition with Plasmodium falciparum [1] was found to be 100%; with Plasmodium falciparum [2] it was 99%; with HepG2, 18%.

Regarding `COc1cc2c(cc1S(=O)(=O)c1ccc(NC(=O)c3cccc(C(F)(F)F)c3)cc1)CCN(C)CC2`, the Inhibition came out at 92% in the assay with Plasmodium falciparum [1], 25% in the assay on Plasmodium falciparum [2] and 18% with HepG2.

Turning to `O=C(Nc1cccc(-c2cccc(-c3nc4ccccc4[nH]3)c2)c1)Nc1ccc(Cl)c(Cl)c1`, the Inhibition with Plasmodium falciparum [1] was found to be 100%; in the assay with Plasmodium falciparum [2], 98%; in the assay on HepG2, 78%.

Consider `O=C(c1c(-c2[nH]c3ccccc3c2C(=O)C(F)(F)F)[nH]c2ccccc12)C(F)(F)F`, for which the Inhibition is given as 97% in the assay with Plasmodium falciparum [1], 99% with Plasmodium falciparum [2] and 18% in the assay on HepG2.

As for `CC(C)Cn1c(Sc2ccc(C#N)c([N+](=O)[O-])c2)nnc1-c1cccs1`, the Inhibition with Plasmodium falciparum [1] is 90%; with Plasmodium falciparum [2] it was 32%; in the assay on HepG2 it was 9%.

As to `O=C(/C=C/c1ccc(Cl)c(Cl)c1)NCCCCCN1CCC(NC(=O)c2cccc(Cl)c2)CC1`, the Inhibition in the assay on Plasmodium falciparum [1] came out at 98%; in the assay with Plasmodium falciparum [2], 23%; in the assay with HepG2, 12%.

As for `CN1CCc2ccc(NC(=O)Nc3ccc(-c4ccccc4)cc3)cc2C1`, the Inhibition is listed as 90% in the assay on Plasmodium falciparum [1], 45% in the assay with Plasmodium falciparum [2] and 24% in the assay with HepG2.

As to `CCC[C@@H]([C@@H](CC1CCC(C)CC1)C(=O)N[C@@H](CO)C(=O)Nc1nccs1)N(O)C=O` (some centres undefined), the Inhibition with Plasmodium falciparum [1] is 100%; in the assay on Plasmodium falciparum [2] it was 84%; in the assay on HepG2, 0%.

As to `C=C(C)COc1ccc(-c2n[nH]c(C(F)(F)F)c2-c2ccccc2OC)c(O)c1`, the values for the Inhibition with Plasmodium falciparum [1], in the assay on Plasmodium falciparum [2] and in the assay with HepG2 were 98%, 72% and 19%, respectively.

For `CN(CCN1CCCC1)c1nc2cc(-n3cnc4cc(-c5ccc(Cl)cc5)sc4c3=O)ccc2[nH]1.CS(=O)(=O)O`, the Inhibition in the assay with Plasmodium falciparum [1] turned out to be 93%; with Plasmodium falciparum [2], 15%; in the assay with HepG2, 76%.

For `NS(=O)(=O)c1ccc(Nc2nccc(-c3c(-c4cccc(NC(=O)c5c(F)cccc5F)c4)nn4ccccc34)n2)cc1`, the Inhibition in the assay with Plasmodium falciparum [1] was found to be 93%; in the assay on Plasmodium falciparum [2], 89%; in the assay on HepG2, 83%.

On to `COc1ccc(CCN2CCC(CN(C)Cc3cnn(-c4ccccc4)c3)CC2)cc1`, for which the Inhibition in the assay with Plasmodium falciparum [1] turned out to be 90%; with Plasmodium falciparum [2], 5%; with HepG2, 25%.

`Cc1cc(N(C)CCCN(C)C)nc(Nc2ccc(Cl)cc2)n1`: the Inhibition was 100% in the assay on Plasmodium falciparum [1], 79% in the assay with Plasmodium falciparum [2] and 7% in the assay on HepG2.

Turning to `COc1ccc2ncc(F)c(CCN3CC[C@@H](CNCc4cc5c(cn4)OCS5)C3)c2n1.Cl`, the results for the Inhibition in the assay with Plasmodium falciparum [1], in the assay on Plasmodium falciparum [2] and with HepG2 were 98%, 29% and 3%, respectively.

On to `Cc1[nH]c2ccc(NS(C)(=O)=O)cc2c1C1CCN(CCC2CCN(C(=O)/C=C/c3ccc(Cl)c(Cl)c3)CC2)CC1`, for which the Inhibition came out at 100% with Plasmodium falciparum [1], 94% in the assay on Plasmodium falciparum [2] and 23% in the assay on HepG2.

`C=CCc1ccc(C2CCN(CCCCNC(=O)c3ccc(NC(=O)c4ccc(Cl)cc4)cc3)CC2)cc1`: the results for the Inhibition in the assay with Plasmodium falciparum [1], with Plasmodium falciparum [2] and with HepG2 were 100%, 97% and 27%, respectively.

For `CC(Sc1nc(-c2ccccc2)c(-c2ccccc2)o1)C(=O)NC1CC1` (centres undefined), the Inhibition came to 94% with Plasmodium falciparum [1], 91% with Plasmodium falciparum [2] and 13% in the assay with HepG2.

For `CCN1CCN(c2cc(C)c3cc(NC(=O)c4cccc(Cl)c4)ccc3n2)CC1`, the Inhibition with Plasmodium falciparum [1] came out at 100%; in the assay on Plasmodium falciparum [2], 58%; in the assay with HepG2, 4%.

On to `COc1ccc2nccc([C@@H](O)CN3CCC(NCC(O)Cc4ccccc4)CC3)c2c1.O=C(O)C(=O)O` (some centres undefined), for which the Inhibition in the assay on Plasmodium falciparum [1] was 98%; in the assay on Plasmodium falciparum [2] it was 6%; in the assay on HepG2, 5%.
